# Screens from PubChem.
# Hits are enriched below; roughly 20% of the tested compounds scored in any of these assays.
# Pf growth 96h: inhibits malaria parasite growth, 96 h; 320,000 compounds, 6.9% hits; Potency, µM (series often up to 28.7 µM), for inactives: top-dose activity change, negative = inhibition, most hits filed as inhibitors; P. falciparum luciferase reporter growth, 96 h; note: potency is the fitted concentration of half-maximal effect; % is set by controls: 0 for no effect and ±100 for the full control effect
#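 Parasite growth measured via integrated firefly luciferase reporter in P. falciparum. Infected erythrocytes at 2% hematocrit, 0.05% parasitemia final were treated 96 hours at 37 C under 5% CO2, and luminescence was read.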
# HCMV antiviral: blocks human cytomegalovirus replication; 410,000 compounds, 4.5% hits; HFF cells, HCMV-luciferase reporter, 72 h; hits give low values; activity change, negative = inhibition, % at 57.5 µM; AID 1259415; in the data active = activity change below about -60%; inconclusive = no clear call, values can overlap the other calls; inactive = above about -39%; note: % is set by controls: 0 for no effect and ±100 for the full control effect
#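 HFF cells seeded 16 h at 37C, treated with compounds, infected with luciferase-reporter HCMV at MOI 1 PFU/cell; luciferase read at 72 h post infection, normalized to buffer-only and Salinomycin controls.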
# Pf growth 48h: P. falciparum growth inhibition at 48 hours (one generation) | P. falciparum luciferase growth in erythrocytes, 48 h | Potency, µM (titrated, usually from 28.7 µM), without a hit: top-dose activity change, negative = inhibition, actives largely listed as inhibitors | 310,000 compounds, 5.9% hits | AID 504832; note: potency is the fitted concentration of half-maximal effect; % is set by controls: 0 for no effect and ±100 for the full control effect
#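 In quantitative HTS format, infected erythrocytes bearing luciferase-reporter parasites were treated for a single generation at 37 C. Luminescence after adding detection reagent served as the growth measure.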
# Shiga inhibitor: Shiga toxin inhibition. inhibition, % at 38.7 µM. 290,000 compounds, 9.2% hits. Vero cells, Shiga toxin protein synthesis inhibition reporter. AID 2315; in the data active = inhibition mostly above about 28%, no sharp cut-off; inactive = mostly below about 43%; note: 0% is about no effect
# CHX counter: counter-screen for Shiga toxin inhibitors: cycloheximide protein synthesis inhibition | cell reporter, cycloheximide protein synthesis inhibition counterscreen | max response, % | 300,000 compounds, 12% hits | AID 2314; in the data active = max response mostly above about 13%, no sharp cut-off; inactive = mostly below about 14%; note: read at 38.3 µM for the half of the compounds with a filed dose; 0% is about no effect
# Active calls of the source: *; ? = inconclusive; · = not tested or not shown; [ ] = remark or other dose. Unless noted, calls come from the whole dose curve; as a rule, active = well fitted inhibition curve with a large enough effect; inconclusive = small, poorly fitted or top-dose-only effect, or another doubt; inactive = no such curve, though single readings can be large or run the other way.
SMILES,Pf growth 96h,HCMV antiviral,Pf growth 48h,Shiga inhibitor,CHX counter
O=C(O)CCCCCN1C(=O)/C(=C/c2cn(-c3ccccc3)nc2-c2cccs2)SC1=S,·,-19.4,·,·,·
Cc1cc(=O)oc2cc(NC(=O)C3COc4ccccc4O3)ccc12 (centres undefined),12.3%,-39.2,37.0%,-6.7,15.0
CCOC(=O)N1CCN(C(=O)c2nn(-c3cc(OC)cc(OC)c3)c(=O)c3ccccc23)CC1,·,·,-20.6%,-2.0,9.1
CCOC(=O)C1(CC2CC2)CCN(C(=O)c2cc(C3CC3)nc3ccccc23)CC1,?,-36.9,?,55.4*,34.3*
COc1ccccc1NS(=O)(=O)c1cc(NC(=O)c2cnccn2)ccc1N1CCOCC1,?,-37.9,11.7µM*,-11.3,-1.0
CCOC(=O)CCCCN(Cc1ccccc1F)S(=O)(=O)c1ccc(F)c(C(=O)Nc2cc(Cl)cc(Cl)c2)c1,·,19.0,·,·,·
Cc1oc(C(C)(C)C)cc1C(=O)N1CCN(C(c2ccccc2)c2ccccc2)CC1,11.7µM*,?,5.86µM*,-2.3,-1.9
O=C(Nc1nc(-c2cccnc2)cs1)c1cccc([N+](=O)[O-])c1,?,?,0.0%,30.6,-1.0
CCOc1ccc2c(c1)-c1c(ssc1=S)C(C)(C)N2C(=O)c1ccco1,1.31µM*,-4.8,2.33µM*,-9.1,-1.8
Cc1cc(C)c2nc(N3CCCC(C(=O)NCc4cccc(Cl)c4)C3)sc2c1 (centres undefined),·,6.9,·,·,·
CCOc1ccc2[nH]c(=O)c(CN(CCO)C3(c4nnnn4C4CCCCC4)CCCCC3)cc2c1,0.0%,-60.6*,-7.7%,-6.1,-2.1
CCCCn1nc2cc(C(=O)NCc3ccc(OC(F)(F)F)cc3)ccc2c1OC,44.5%,-1.4,0.6%,-7.2,-5.4
CC[N+](CC)(CC#CCO)CC#Cc1ccccc1,10.4µM*,12.7,?,26.9,-5.6
CC(O)(c1ccc(Cl)cc1)c1ccc(Cl)cc1,·,·,·,7.3,2.8
FC(F)(F)c1cnc(Sc2nnc(-c3cccs3)n2CC2CCCO2)c(Cl)c1 (centres undefined),·,-1.2,7.38µM*,17.6,5.6
CCN(CC)C(=O)CSc1nnc2ccc3ccccc3n12,·,-37.7,·,·,·
Nc1c(C(=O)N/N=C/c2cccnc2)cnn1-c1ccccc1,119.7%,80.7,111.9%,50.7*,46.7*
CC(C)(C)NC(=O)C(c1ccc(O)cc1)N(Cc1ccco1)C(=O)Cn1nnc(-c2cccs2)n1 (centres undefined),-11.9%,-39.7,13.1µM*,-4.5,-1.4
Cc1cc(Cl)ccc1OCC(=O)NC1CCCC1,?,-74.4*,·,36.7,34.4*
O=C(c1ccc2c(c1)OCO2)N1CCc2ccccc21,?,26.9,7.4%,58.7*,29.2
CN(C(=O)CSc1nnc(COc2ccccc2F)n1N)C1CCS(=O)(=O)C1 (centres undefined),24.7%,-16.4,47.3%,·,·
CCOC(=O)c1ccc(NC(=O)CSc2nnc(C3CCCCC3)n2C)cc1,8.28µM*,-30.1,6.57µM*,6.6,-1.7
O=C1OCc2cc(NC(=O)C3COc4ccccc4O3)ccc21 (centres undefined),13.2%,22.9,12.5%,-3.7,13.7
COc1ccc(-n2c(SCC(=O)Nc3cc(C)cc(C)c3)nc3c(oc4ccccc43)c2=O)cc1,·,-3.0,·,·,·
Cc1ccccc1NC(=O)Cc1nc(COC(=O)CCNS(=O)(=O)c2ccccc2)cs1,?,-29.1,10.4µM*,·,·
SMILES,Pf growth 96h,HCMV antiviral,Pf growth 48h,Shiga inhibitor,CHX counter
CCCc1ccc(C(=O)NNC(=O)c2ccc(Br)cc2)cc1,-7.7%,2.8,-1.5%,-3.8,7.4
CCOC(=O)/C=C/c1ccc2oc3ccccc3c(=O)c2c1,108.3%,-3.9,236.1%,75.5*,49.0*
CSCCC(NC(=O)c1ccccc1)C(=O)NNC(=O)c1csc(N2CCOCC2)n1 (centres undefined),39.0%,6.9,20.2%,19.8,-1.6
Cc1ccc(S(=O)(=O)N(Cc2ccccc2)c2ccccc2C(=O)NCc2ccco2)cc1,5.86µM*,-18.5,10.4µM*,31.2,25.0*
Cc1cccc(NC2SC(=O)N(c3ccccc3)C2=O)c1 (centres undefined),·,8.4,49.1%,71.4*,52.9*
COC(=O)c1cc2oc3ccccc3c2n1Cc1nc(-c2cccc(C)c2)oc1C,·,14.8,·,·,·
Cc1cc(NC(=O)c2ccccc2-c2ccccc2)ccc1Br,-30.8%,-39.7,12.2%,7.6,-2.5
CC1(c2ccc(Cl)cc2Cl)OCC(Cn2ccnc2)O1 (centres undefined),?,23.3,·,-18.3,-1.6
CSc1ccc(C2=CC(=O)C[C@H](c3ccc(F)cc3)C2)cc1,?,44.0,?,·,·
Cc1ccc(NCc2ccco2)cc1C,?,-8.7,17.5%,70.1*,27.3*
CCC(C)NC(=O)Cc1ccc(-c2ccccc2)cc1 (centres undefined),1.3%,-21.6,0.0%,15.8,23.1*
CC(C)c1ccc(-c2csc3ncnc(N4CCN(C)CC4)c23)cc1,?,?,?,-7.4,-3.8
CC1(CCC(=O)N2CCCC(N3CCN(c4ccc(F)cc4)CC3)C2)CC1 (centres undefined),?,-8.2,-19.3%,-20.0,-2.1
Cc1cc(NC(=O)COC(=O)CCNS(=O)(=O)c2cccc(C(F)(F)F)c2)no1,27.8%,-35.0,43.7%,-3.0,-6.7
COc1ccc(CNc2nc3c(-c4ccc(C)cc4)nnn3c3ccccc23)cc1,·,82.5,·,·,·
Cc1ccc(-c2cc(C(=O)N/N=C/c3c[nH]c4ccccc34)n[nH]2)o1,3.7%,5.5,3.9%,-0.6,16.8*
Cc1ccc(OCC(=O)Nc2ccccc2C(=O)OCc2cc(=O)n3c(C)csc3n2)cc1,·,-11.9,·,·,·
CCOc1cccc(C(=O)NC2CCCCC2)c1,12.2%,128.7,83.3%,101.1*,29.6*
COc1ccc(S(=O)(=O)N/N=C\c2ccc3c(c2)OCO3)cc1,0.0%,-13.2,15.7%,17.9,-1.3
N#Cc1ccccc1NC(=O)c1ccc2c(Cl)c3c(nc2c1)CCCC3,3.6%,?,?,90.6*,53.0*
COC(=O)C1=C(C)N(Cc2ccccc2)C(=O)N[C@H]1c1cccc(C(F)(F)F)c1,?,-20.3,?,-4.1,-3.1
O=C(/C=C/c1ccccc1)CC(O)(c1ccccc1)C(F)(F)C(F)F (centres undefined),7.38µM*,?,·,-18.0,1.5
COc1ccc(NS(=O)(=O)c2cccc(C(=O)NNC(=O)c3ccccc3O)c2)cc1,4.4%,-94.4*,?,·,·
